Here are results for six sequences from paper PMC7862700, “An all-to-all approach to the identification of sequence-specific readers for epigenetic DNA modifications on cytosine”.

Holding throughout (experiment): DAPPL (digital affinity profiling via proximity ligation, sequencing); 10 mM Tris-HCl pH 7.5, 50 mM NaCl, 1 mM DTT, 4% glycerol, room temperature, 30 min; GST-TFs on glutathione beads, 16-mer random dsDNA library, 0.1% formaldehyde crosslink after washing; high values mean tight binding
Common to all, as to settings: protein: recombinant; tags: N-terminal GST; dsDNA, one strand shown

The target in one test is T1, ERF (Homo sapiens, UniProt P50548 1-548).
T1 sequence: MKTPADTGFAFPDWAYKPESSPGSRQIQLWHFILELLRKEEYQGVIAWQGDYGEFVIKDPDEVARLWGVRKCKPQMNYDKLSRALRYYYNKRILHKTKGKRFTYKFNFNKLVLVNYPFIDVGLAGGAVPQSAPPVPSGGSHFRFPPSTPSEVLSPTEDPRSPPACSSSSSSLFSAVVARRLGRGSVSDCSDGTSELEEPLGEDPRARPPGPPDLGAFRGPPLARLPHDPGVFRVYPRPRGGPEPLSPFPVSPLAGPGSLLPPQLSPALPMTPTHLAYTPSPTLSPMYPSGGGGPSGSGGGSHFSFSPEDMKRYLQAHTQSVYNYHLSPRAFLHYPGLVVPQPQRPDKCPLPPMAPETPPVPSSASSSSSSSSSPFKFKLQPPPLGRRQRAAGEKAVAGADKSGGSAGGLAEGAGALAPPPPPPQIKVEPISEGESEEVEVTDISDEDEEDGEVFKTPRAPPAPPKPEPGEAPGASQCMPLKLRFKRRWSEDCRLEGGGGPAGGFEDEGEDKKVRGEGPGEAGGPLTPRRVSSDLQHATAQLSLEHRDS
The procedure, abridged:
(§1)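 Binding signal is each hexamer's read frequency for a factor divided by its frequency in the tag-only sample. The factors were GST-fused human transcription factors from yeast, captured on glutathione beads, DNA-barcoded and pooled with that sample. Pools were incubated with 200 nmole of a random double-stranded 16-mer DNA library in Tris/NaCl/DTT/glycerol buffer at room temperature for 30 min, then washed, crosslinked with 0.1% formaldehyde, proximity-ligated with BsaI/T4 ligase (1 h, 37 °C), PCR-amplified and sequenced on an Illumina NextSeq500.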

Another test has as its target T2, ETV3L (Homo sapiens, UniProt Q6ZN32 1-361).
T2 sequence: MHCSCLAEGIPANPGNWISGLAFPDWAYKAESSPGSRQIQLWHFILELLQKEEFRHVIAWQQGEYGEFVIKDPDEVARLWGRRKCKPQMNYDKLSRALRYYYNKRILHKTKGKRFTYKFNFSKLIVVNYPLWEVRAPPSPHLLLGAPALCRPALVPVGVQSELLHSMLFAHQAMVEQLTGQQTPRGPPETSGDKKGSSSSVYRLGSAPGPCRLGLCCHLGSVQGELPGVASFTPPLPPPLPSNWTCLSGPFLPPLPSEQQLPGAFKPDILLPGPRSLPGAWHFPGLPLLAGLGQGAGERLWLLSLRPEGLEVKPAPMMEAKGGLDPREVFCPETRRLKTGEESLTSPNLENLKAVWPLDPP
A digest of the protocol: as §1

In another test the target is T3, ETS2 (Homo sapiens, UniProt P15036 1-469).
T3 sequence: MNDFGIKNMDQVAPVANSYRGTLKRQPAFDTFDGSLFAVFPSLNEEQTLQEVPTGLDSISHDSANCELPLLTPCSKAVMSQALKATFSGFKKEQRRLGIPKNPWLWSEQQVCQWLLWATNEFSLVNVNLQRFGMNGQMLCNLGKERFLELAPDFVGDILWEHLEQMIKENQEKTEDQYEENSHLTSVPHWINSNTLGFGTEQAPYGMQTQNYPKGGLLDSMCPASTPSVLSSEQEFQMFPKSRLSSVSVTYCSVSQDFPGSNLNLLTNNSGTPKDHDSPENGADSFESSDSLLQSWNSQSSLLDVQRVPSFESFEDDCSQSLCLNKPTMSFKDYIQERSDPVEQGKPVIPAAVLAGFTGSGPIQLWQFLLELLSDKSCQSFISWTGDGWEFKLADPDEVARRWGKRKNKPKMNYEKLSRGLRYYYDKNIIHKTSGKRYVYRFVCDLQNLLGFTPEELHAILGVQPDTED
The procedure, abridged: as §1

The target in a further test is T4, SPDEF (Homo sapiens, UniProt O95238 1-335).
T4 sequence: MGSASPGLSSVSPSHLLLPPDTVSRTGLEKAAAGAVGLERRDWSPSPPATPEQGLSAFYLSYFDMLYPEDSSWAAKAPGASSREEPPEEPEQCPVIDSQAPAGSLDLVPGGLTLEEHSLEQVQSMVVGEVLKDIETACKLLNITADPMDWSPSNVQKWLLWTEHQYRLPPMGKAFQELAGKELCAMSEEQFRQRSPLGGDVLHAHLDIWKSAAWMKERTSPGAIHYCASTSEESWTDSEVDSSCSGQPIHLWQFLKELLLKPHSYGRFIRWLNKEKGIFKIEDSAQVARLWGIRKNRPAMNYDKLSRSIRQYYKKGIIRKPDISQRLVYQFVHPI
The procedure, abridged: as §1

A further test addresses T5, ETV7 (Homo sapiens, UniProt Q9Y603 1-341).
T5 sequence: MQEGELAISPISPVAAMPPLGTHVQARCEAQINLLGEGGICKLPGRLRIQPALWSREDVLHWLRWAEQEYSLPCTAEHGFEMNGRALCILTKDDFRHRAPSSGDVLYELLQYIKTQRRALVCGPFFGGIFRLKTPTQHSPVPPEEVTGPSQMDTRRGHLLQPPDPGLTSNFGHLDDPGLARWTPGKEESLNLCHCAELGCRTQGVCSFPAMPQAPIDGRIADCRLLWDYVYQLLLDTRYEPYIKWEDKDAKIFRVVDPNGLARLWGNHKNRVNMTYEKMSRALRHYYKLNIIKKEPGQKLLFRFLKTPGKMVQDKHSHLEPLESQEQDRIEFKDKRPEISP
The procedure, abridged:
as §1

The next test addresses T6, ELF5 (Homo sapiens, UniProt Q9UKW6-2 1-255).
T6 sequence: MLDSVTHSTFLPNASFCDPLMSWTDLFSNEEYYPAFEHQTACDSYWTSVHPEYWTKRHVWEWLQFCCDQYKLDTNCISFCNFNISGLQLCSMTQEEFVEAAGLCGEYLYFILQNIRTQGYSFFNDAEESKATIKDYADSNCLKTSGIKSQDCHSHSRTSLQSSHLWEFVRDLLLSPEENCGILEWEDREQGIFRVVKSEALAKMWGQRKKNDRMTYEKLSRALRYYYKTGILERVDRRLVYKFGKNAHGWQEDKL
A digest of the protocol: as §1

A further test deals with T7, ETV3 (Homo sapiens, UniProt P41162-2 1-143).
T7 sequence: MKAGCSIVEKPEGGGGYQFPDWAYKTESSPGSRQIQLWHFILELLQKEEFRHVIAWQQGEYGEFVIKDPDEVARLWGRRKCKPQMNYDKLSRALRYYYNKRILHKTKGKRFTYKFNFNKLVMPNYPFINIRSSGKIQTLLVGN
The procedure, abridged: as §1

For another test, the target named is ETV6 (Homo sapiens, UniProt P41212 1-452). The procedure, abridged:
as §1

ETV6, sequence (P41212 whole entry): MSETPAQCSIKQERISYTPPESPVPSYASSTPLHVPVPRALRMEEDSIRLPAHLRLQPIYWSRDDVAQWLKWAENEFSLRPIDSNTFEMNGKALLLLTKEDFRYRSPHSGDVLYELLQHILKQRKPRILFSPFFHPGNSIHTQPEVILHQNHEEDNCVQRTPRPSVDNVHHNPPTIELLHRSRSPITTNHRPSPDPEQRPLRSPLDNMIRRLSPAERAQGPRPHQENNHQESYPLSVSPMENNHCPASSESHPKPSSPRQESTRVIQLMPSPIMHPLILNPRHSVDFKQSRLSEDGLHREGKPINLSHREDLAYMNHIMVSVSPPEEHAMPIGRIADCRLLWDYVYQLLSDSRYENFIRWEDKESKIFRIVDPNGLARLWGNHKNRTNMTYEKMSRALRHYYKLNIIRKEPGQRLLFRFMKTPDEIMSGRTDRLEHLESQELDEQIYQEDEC

For the sequence TTCTTG, the binding signal is 1.56 fold enrichment (6-mer frequency, TF over GST control) with ERF; 1.56 fold enrichment (6-mer frequency, TF over GST control) with ETV3L; 1.39 fold enrichment (6-mer frequency, TF over GST control) with ETS2; 1.28 fold enrichment (6-mer frequency, TF over GST control) with SPDEF; 1.48 fold enrichment (6-mer frequency, TF over GST control) in the test with ETV7; 1.39 fold enrichment (6-mer frequency, TF over GST control) with ELF5. For the same sequence, the binding signal in the test with ETV3 was 1.47 fold enrichment (6-mer frequency, TF over GST control); in the test with ETV6, 1.38 fold enrichment (6-mer frequency, TF over GST control).
For the sequence CAAATG, the binding signal with ERF was 1.25 fold enrichment (6-mer frequency, TF over GST control); with ETV3L, 1.11 fold enrichment (6-mer frequency, TF over GST control); in the test with ETS2, 1.15 fold enrichment (6-mer frequency, TF over GST control); with SPDEF it was 1.19 fold enrichment (6-mer frequency, TF over GST control); with ETV7, 1.2 fold enrichment (6-mer frequency, TF over GST control); in the test with ELF5, 1.1 fold enrichment (6-mer frequency, TF over GST control). Further, the binding signal in the test with ETV3 was 1.13 fold enrichment (6-mer frequency, TF over GST control); with ETV6, 1.18 fold enrichment (6-mer frequency, TF over GST control).
On to AGAAGC, for which the binding signal with ERF was 1.11 fold enrichment (6-mer frequency, TF over GST control); with ETV3L, 1.17 fold enrichment (6-mer frequency, TF over GST control); with ETS2 it was 1.09 fold enrichment (6-mer frequency, TF over GST control); with SPDEF it was 1.15 fold enrichment (6-mer frequency, TF over GST control); with ETV7 it was 1.23 fold enrichment (6-mer frequency, TF over GST control); with ELF5, 1.18 fold enrichment (6-mer frequency, TF over GST control). Moreover, the binding signal is 1.23 fold enrichment (6-mer frequency, TF over GST control) with ETV3 and 1.14 fold enrichment (6-mer frequency, TF over GST control) with ETV6.
Take CCTATT: the binding signal with ERF was 1.6 fold enrichment (6-mer frequency, TF over GST control); with ETV3L, 1.64 fold enrichment (6-mer frequency, TF over GST control); with ETS2, 1.49 fold enrichment (6-mer frequency, TF over GST control); with SPDEF, 1.51 fold enrichment (6-mer frequency, TF over GST control); with ETV7 it was 1.52 fold enrichment (6-mer frequency, TF over GST control); in the test with ELF5 it was 1.53 fold enrichment (6-mer frequency, TF over GST control). Moreover, the binding signal is 1.52 fold enrichment (6-mer frequency, TF over GST control) with ETV3 and 1.59 fold enrichment (6-mer frequency, TF over GST control) in the test with ETV6.
For ACCTGA, the binding signal with ERF is 1.14 fold enrichment (6-mer frequency, TF over GST control); with ETV3L it was 1.04 fold enrichment (6-mer frequency, TF over GST control); with ETS2, 1.03 fold enrichment (6-mer frequency, TF over GST control); with SPDEF, 1.14 fold enrichment (6-mer frequency, TF over GST control); in the test with ETV7 it was 1.03 fold enrichment (6-mer frequency, TF over GST control); in the test with ELF5, 1.07 fold enrichment (6-mer frequency, TF over GST control). Besides, the binding signal with ETV3 is 1.07 fold enrichment (6-mer frequency, TF over GST control); in the test with ETV6, 1.09 fold enrichment (6-mer frequency, TF over GST control).
On to AGTGTT, for which the binding signal with ERF was 1.13 fold enrichment (6-mer frequency, TF over GST control); with ETV3L it was 1.1 fold enrichment (6-mer frequency, TF over GST control); with ETS2, 1.1 fold enrichment (6-mer frequency, TF over GST control); in the test with SPDEF, 1.13 fold enrichment (6-mer frequency, TF over GST control); with ETV7 it was 1.14 fold enrichment (6-mer frequency, TF over GST control); in the test with ELF5 it was 1.3 fold enrichment (6-mer frequency, TF over GST control). The binding signal with ETV3 is 1.08 fold enrichment (6-mer frequency, TF over GST control); with ETV6, 1.11 fold enrichment (6-mer frequency, TF over GST control).
